Screens from PubChem.
IDE exosite FP – insulin-degrading enzyme (human) exo-site inhibition; z-score at 20 µM; P14735; purified IDE, FL-6b probe fluorescence polarization; active compounds read low; 17,000 compounds, 6.3% hits;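 active = z-score of -3 or lower, meaning strong loss of probe binding signal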;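 note: His-tagged human IDE residues 42-1019 made in E. coli with 30 nM FL-6b probe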
Target sequence (P14735 42-1019 limits assumed): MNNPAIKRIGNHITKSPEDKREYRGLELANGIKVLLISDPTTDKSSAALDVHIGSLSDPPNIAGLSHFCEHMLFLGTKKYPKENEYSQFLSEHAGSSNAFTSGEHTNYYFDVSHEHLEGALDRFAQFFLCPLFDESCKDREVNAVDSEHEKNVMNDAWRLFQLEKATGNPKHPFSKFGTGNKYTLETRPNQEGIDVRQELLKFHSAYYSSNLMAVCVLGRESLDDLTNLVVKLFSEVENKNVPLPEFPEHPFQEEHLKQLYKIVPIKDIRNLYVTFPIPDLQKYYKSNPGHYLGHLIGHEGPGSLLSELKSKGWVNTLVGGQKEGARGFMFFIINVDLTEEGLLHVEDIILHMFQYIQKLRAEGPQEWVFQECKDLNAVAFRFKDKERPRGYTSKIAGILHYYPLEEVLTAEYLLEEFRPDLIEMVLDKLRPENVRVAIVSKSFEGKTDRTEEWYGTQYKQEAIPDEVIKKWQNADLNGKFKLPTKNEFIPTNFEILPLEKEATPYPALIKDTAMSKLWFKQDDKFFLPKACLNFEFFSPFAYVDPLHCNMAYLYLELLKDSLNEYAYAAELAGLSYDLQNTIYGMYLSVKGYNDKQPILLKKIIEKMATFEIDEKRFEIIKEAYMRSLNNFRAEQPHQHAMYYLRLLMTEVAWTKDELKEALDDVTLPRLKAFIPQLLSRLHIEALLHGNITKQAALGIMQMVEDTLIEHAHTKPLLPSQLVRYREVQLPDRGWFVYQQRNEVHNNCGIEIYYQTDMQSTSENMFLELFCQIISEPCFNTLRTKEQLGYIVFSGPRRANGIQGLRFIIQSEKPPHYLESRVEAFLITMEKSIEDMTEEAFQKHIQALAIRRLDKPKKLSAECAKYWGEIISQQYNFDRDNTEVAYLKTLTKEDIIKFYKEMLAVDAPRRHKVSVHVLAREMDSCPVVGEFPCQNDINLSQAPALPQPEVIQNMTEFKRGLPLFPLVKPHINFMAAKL
Of the large screens only hits and unclear results are named; the others gave an inactive call; ! = a repeat was not active. The sample as a whole holds a higher share of hits than the screen did.

O=C(C[C@@H]1CC[C@H]2NC[C@@H](O)COC[C@@H]2O1)NCCc1ccncc1	none
O=C(NC1CCCCC1)N1CC(=O)N2[C@H](CO)[C@@H](c3ccc(-c4cccc(F)c4)cc3)[C@@H]2C1	IDE exosite FP -13
COc1ccccc1NC(=O)N1CCCCN2[C@@H](CO)[C@@H](c3ccc(-c4cccc(C)c4)cc3)[C@@H]2C1	none
Cc1ccc(-c2ccc([C@@H]3[C@H](CO)N4C(=O)CN(C(=O)NC(C)C)C[C@@H]34)cc2)cc1	none
CC(C)C#Cc1ccc([C@@H]2[C@H](CO)N3CCCCN(C(=O)NC(C)C)C[C@@H]23)cc1	none
O=C(c1ccc2c(c1)OCO2)N1CC(=O)N2[C@@H](CO)[C@@H](c3ccc(C#Cc4ccccc4)cc3)[C@@H]2C1	IDE exosite FP -5.2
COc1cccc(-c2ccc([C@@H]3[C@@H](CO)N4C(=O)CN(C(=O)CN5CCOCC5)C[C@H]34)cc2)c1	IDE exosite FP -3.8
COc1ccc2c3c([nH]c2c1)[C@@H](CO)N(Cc1ccccn1)CC31CCN(C(C)=O)CC1	IDE exosite FP -3.6
C[C@@H](NC(=O)[C@H]1[C@H](CO)[C@H]2Cn3c(cccc3=O)[C@@H]1N2C(=O)C1CCC1)c1ccccc1	none
C[C@@H]1CN([C@@H](C)CO)S(=O)(=O)c2ccc(C#CCC3CCCC3)cc2O[C@H]1CN(C)C(=O)c1cnccn1	none
CC(C)NC(=O)N1CC(=O)N2[C@@H](CO)[C@H](c3ccc(/C=C/c4ccccc4)cc3)[C@@H]2C1	IDE exosite FP -3.4
COc1ccccc1-c1ccc([C@H]2[C@H](C#N)N(C(=O)CN(C)C)[C@H]2CO)cc1	IDE exosite FP -14
C[C@@H]1CN([C@@H](C)CO)C(=O)c2cc(NC(=O)C3CCCCC3)ccc2O[C@@H](C)CCCCO[C@@H]1CN(C)C(=O)CCC(F)(F)F	none
CS(=O)(=O)N1CC(=O)N2[C@H](CO)[C@@H](c3ccc(C#CCC4CCCC4)cc3)[C@H]2C1	none
COCC(=O)N1CCCCN2[C@H](CO)[C@@H](c3ccc(-c4ccc(C)cc4)cc3)[C@H]2C1	none
C/C=C/c1ccc([C@H]2[C@@H](CNC(=O)CC3CC3)N(C(=O)CC)[C@H]2CO)cc1	none
Cc1cc(C(=O)Nc2ccc3c(c2)C(=O)N(C)[C@@H]2CC[C@H](CC(=O)NCc4ccc(-c5ccccc5)cc4)O[C@@H]2CO3)no1	none
CCCC#Cc1ccc([C@@H]2[C@H]3CN(C(=O)Nc4cccc(F)c4)CC(=O)N3[C@H]2CO)cc1	none
O=C(c1cnccn1)N1CC(=O)N2[C@H](C1)[C@H](c1ccc(-c3cccc(F)c3)cc1)[C@@H]2CO	none
Cc1ccccc1-c1ccc([C@H]2[C@@H](CO)N3C(=O)CN(C(=O)Nc4ccc(F)cc4)C[C@H]23)cc1	IDE exosite FP -21
CCCNC(=O)N1CC(=O)N2[C@H](C1)[C@@H](c1ccc(-c3ccc(C)cc3)cc1)[C@@H]2CO	none
C/C=C/c1ccc([C@H]2[C@@H](CO)N3CCCCN(C(=O)Nc4ccc(OC)cc4)C[C@@H]23)cc1	none
N#C[C@@H]1[C@@H](c2ccc(C#Cc3ccccc3F)cc2)[C@H](CO)N1C(=O)C1CC1	none
Cc1ccccc1-c1ccc([C@H]2[C@H](CO)N3CCCCN(S(=O)(=O)c4cn(C)cn4)C[C@@H]23)cc1	IDE exosite FP -7.1
Cc1cccc(S(=O)(=O)N[C@@H]2CC[C@H](CCNC(=O)Nc3cc(F)ccc3F)O[C@@H]2CO)c1	none
O=C(c1ccncc1)N1CCCCN2[C@H](CO)[C@@H](c3ccc(C#Cc4ccccn4)cc3)[C@@H]2C1	none
COCC(=O)N1CCCCN2[C@H](CO)[C@@H](c3ccc(C#Cc4ccccc4)cc3)[C@@H]2C1	IDE exosite FP -8.5
CCS(=O)(=O)N1CC(=O)N2[C@H](C1)[C@@H](c1ccc(C#Cc3cccc(F)c3)cc1)[C@@H]2CO	none
CN(C)CC#Cc1ccc([C@H]2[C@H](CO)N3CCCCN(C(=O)Nc4cc(F)ccc4F)C[C@@H]23)cc1	none
COc1ccccc1-c1ccccc1[C@@H]1[C@@H](C#N)N(C(=O)CN(C)C)[C@@H]1CO	none
CC(=O)N1CC(=O)N2[C@@H](CO)[C@@H](c3ccc(C#Cc4cccnc4)cc3)[C@@H]2C1	IDE exosite FP -3.85
COCC#Cc1ccc([C@H]2[C@@H](C#N)N(C(=O)Cc3ccccc3)[C@@H]2CO)cc1	none
CCN1[C@@H]2c3ccc(-c4ccc(C(=O)N(C)C)cc4)c(=O)n3C[C@@H]2[C@@H](CO)[C@@H]1C(=O)NCCOC	none
C[C@H](NC(=O)C[C@@H]1CC[C@@H]2[C@H](COc3ccc(NS(=O)(=O)c4ccc(Cl)cc4)cc3C(=O)N2C)O1)c1ccccc1	none
CO[C@@H]1CC[C@@H]2CCOc3c(C#N)cccc3C(=O)N(C)CCCC(=O)N(C)C[C@@H]1O2	none
O=C(Nc1cccc(F)c1)N1CC(=O)N2[C@@H](CO)[C@H](c3ccc(-c4ccccc4F)cc3)[C@@H]2C1	none
O=C(CC1CC1)N1CC(=O)N2[C@H](CO)[C@@H](c3ccc(C#Cc4ccccc4)cc3)[C@H]2C1	IDE exosite FP -6.4
CN(C[C@H]1N[C@@H](CO)[C@H]1c1ccc(-c2ccccc2)cc1)C(=O)C1CCC1	none
CO[C@@H](CN(C)Cc1cc(F)ccc1F)[C@H](C)CN(C(=O)Nc1ccc(C(F)(F)F)cc1)[C@H](C)CO	none
COc1cccc(C#Cc2ccc([C@@H]3[C@@H](CO)N4C(=O)CN(C(=O)Cc5ccccc5)C[C@@H]34)cc2)c1	none
O=C(CC1CC1)N1CC(=O)N2[C@H](CO)[C@@H](c3ccc(C#Cc4cccc(F)c4)cc3)[C@@H]2C1	none
CC(C)C#Cc1ccc([C@H]2[C@H]3CN(C(=O)NC(C)C)CCCCN3[C@H]2CO)cc1	none
C/C=C/c1ccc([C@@H]2[C@@H](CO)N3C(=O)CN(C(=O)Cc4cccnc4)C[C@@H]23)cc1	none
CC(C)C#Cc1ccc([C@@H]2[C@@H](CO)N3CCCCN(C(=O)NC(C)C)C[C@H]23)cc1	none
CO[C@@H]1CN(C)C(=O)c2cc(NC(=O)c3ccc(Oc4ccccc4)cc3)ccc2OC[C@@H](C)NC[C@@H]1C	IDE exosite FP -11
N#C[C@@H]1[C@@H](c2ccccc2)[C@@H](CO)N1S(=O)(=O)c1ccc(F)cc1	none
COc1ccccc1NC(=O)N1CCCCN2[C@H](CO)[C@H](c3ccc(C#Cc4ccccc4)cc3)[C@H]2C1	none
CO[C@H]1CN(C)C(=O)c2cc(NC(=O)NC(C)C)ccc2OC[C@@H](C)N(Cc2ccccc2)C[C@@H]1C	none
CN1CCN(C(=O)C[C@@H]2C[C@H]3c4cc(NS(C)(=O)=O)ccc4O[C@H]3[C@@H](CO)O2)CC1	none
CC(=O)N1CC(=O)N2[C@H](C1)[C@H](c1ccc(C#Cc3cccnc3)cc1)[C@@H]2CO	none
O=C(Nc1ccc(F)cc1)N1CC(=O)N2[C@H](CO)[C@@H](c3ccc(-c4ccccc4)cc3)[C@H]2C1	none
O=C(c1cnccn1)N1CC(=O)N2[C@H](CO)[C@@H](c3ccc(-c4ccccc4)cc3)[C@H]2C1	none
CCCNC(=O)N1CC(=O)N2[C@H](C1)[C@H](c1ccc(-c3ccc(C)cc3)cc1)[C@@H]2CO	IDE exosite FP -3.6
COc1ccc(NC(=O)N2CCCCN3[C@H](CO)[C@H](c4ccc(-c5ccccc5C)cc4)[C@@H]3C2)cc1	none
O=C(Nc1cccc(F)c1)N1C[C@@H]2N[C@H](C1)C2c1ccc(-c2cccnc2)cc1 (stereo not given in full)	none
CN(C)C(=O)c1ccc(-c2ccc([C@@H]3[C@@H](CO)N(C(=O)C4CCCC4)[C@H]3C#N)cc2)cc1	none
CC(C)(C)S(=O)N1Cc2cc(C(=O)N3CCN(Cc4ccccc4)CC3)nc(-c3cccc(-c4cc5ccccc5o4)c3)c2[C@H]1CCO (stereo not given in full)	none
O=C(CC1CC1)N1CC(=O)N2[C@@H](CO)[C@H](c3ccc(-c4ccccc4)cc3)[C@@H]2C1	none
